L3MBTL1 block = qHTS Assay for the Inhibitors of L3MBTL1. Lethal(3)malignant brain tumor-like protein 1 (Homo sapiens), Q9Y468. AlphaScreen L3MBTL1–H3K9me1 peptide binding. Potency, µM (highest dose often 57.1 µM), usual class: inhibitors. hit rate 0.66% among 230,000; further: nearly all actives have a fitted effect of over 60% in size
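AlphaScreen assay: L3MBTL1 (50 nM final) was preincubated 30 min at room temperature with biotinylated H3(1-15)K9me1 peptide (75 nM final), then 30 min with library compounds; streptavidin donor and nickel chelate acceptor beads (10 ug/mL final) added, 30 min dark.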
PI5P4Ka inh = qHTS for Inhibitors of phosphatidylinositol 5-phosphate 4-kinase (PI5P4K); AID 652105, 2013; PI5P4Kalpha enzyme, ADP-Glo luminescence, 60 min; hits give low values; max response, %; Phosphatidylinositol 5-phosphate 4-kinase type-2 alpha (Homo sapiens), P48426; hit rate 1.2% among 330,000; active means max response of -50% or lower; inconclusive means between -30% and -50%; inactive means -30% or higher; further: value at the top dose of about 77 µM
Target sequence (P48426 whole entry, looked up): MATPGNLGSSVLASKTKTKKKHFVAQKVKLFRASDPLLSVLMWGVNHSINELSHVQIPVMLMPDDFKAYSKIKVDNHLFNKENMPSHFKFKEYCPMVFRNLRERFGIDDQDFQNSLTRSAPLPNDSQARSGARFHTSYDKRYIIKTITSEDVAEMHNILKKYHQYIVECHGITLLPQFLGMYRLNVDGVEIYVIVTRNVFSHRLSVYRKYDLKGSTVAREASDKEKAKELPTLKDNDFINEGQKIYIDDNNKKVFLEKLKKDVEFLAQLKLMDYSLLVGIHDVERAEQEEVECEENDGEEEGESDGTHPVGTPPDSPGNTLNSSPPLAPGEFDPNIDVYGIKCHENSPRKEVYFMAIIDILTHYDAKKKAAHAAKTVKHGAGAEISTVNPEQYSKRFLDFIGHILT
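Human PI5P4Kalpha with substrate in 0.038 M HEPES pH 7.4, 0.28 mM EGTA, 0.1% CHAPS, 5% DMSO; reaction started with 5 microM ATP (final), 60 min at room temperature. ADP formed read by ADP-Glo luminescence.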
JMJD2A Tudor inh = qHTS Assay for Inhibitors of JMJD2A-Tudor Domain; AlphaScreen JMJD2A-Tudor / H3K4me3 peptide binding; Potency, µM (top dose mostly 114 µM), hits mostly inhibitors; hit rate 4.4% among 390,000; AID 504339, 2011; Lysine-specific demethylase 4A (Homo sapiens), O75164; further: nearly all actives have a fitted effect of over 50% in size
G9a inh = qHTS Assay for Inhibitors of Histone Lysine Methyltransferase G9a; hit rate 8.8% among 350,000; G9a H3K9 monomethylation, AlphaScreen, 2 h; Potency, µM (doses to about 102 µM), hits mostly inhibitors; further: nearly all actives have a fitted effect of over 75% in size
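AlphaScreen detection with an anti-monomethyl H3K9 antibody quantified product after a 2 h room-temperature reaction containing 500 nM biotinylated H3K9 peptide, 20 µM SAM and 20 nM enzyme, which had been preincubated 15 min with compound.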
BAZ2B inh = qHTS Assay for Inhibitors of BAZ2B | Bromodomain adjacent to zinc finger domain protein 2B (Homo sapiens), Q9UIF8 | hit rate 4.4% among 360,000 | AlphaScreen BAZ2B-H3K14Ac peptide displacement | Potency, µM (highest dose often 114 µM), hits mostly inhibitors; further: nearly all actives have a fitted effect of over 60% in size
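Protein-peptide AlphaScreen: BAZ2B 50 nM, b-H3K14Ac 50 nM, 1x PBS pH 7.4 + 0.01% Tween-20. Preincubation 30 min RT; cpd 30 min RT (top 110 uM); beads 20 min RT, light-protected.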
HP1b chromo inh = HTS for Inhibitors of HP1-beta Chromodomain Interactions with Methylated Histone Tails; Chromobox protein homolog 1 (Homo sapiens), P83916; AlphaScreen HP1-beta / biotin-H3K9me3 peptide binding; Potency, µM (highest dose often 114 µM), usual class: inhibitors; hit rate 0.56% among 390,000; further: nearly all actives have a fitted effect of over 70% in size
Target sequence (P83916 whole entry, looked up): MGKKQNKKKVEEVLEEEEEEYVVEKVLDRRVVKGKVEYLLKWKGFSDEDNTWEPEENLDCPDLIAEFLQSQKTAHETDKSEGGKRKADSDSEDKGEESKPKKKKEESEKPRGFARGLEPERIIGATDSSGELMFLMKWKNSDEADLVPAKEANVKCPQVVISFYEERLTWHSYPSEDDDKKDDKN
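AlphaScreen: HP1-beta (50 nM) preformed 30 min with biotin-H3(1-18)K9me3 peptide (50 nM) in PBS pH 7.4, 0.01% Tween-20. Compound added for 30 min at RT, then streptavidin donor/nickel chelate acceptor beads (10 ug/mL) for 30 min.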
Each line names hits and unclear results; the compound was inactive in the other large screens. Hits are enriched below; roughly 11% of the tested compounds scored in any of these assays. Unless noted, the call rests on the fitted dose curve; in most records, active means well fitted inhibition curve with a large enough effect; inconclusive means small, poorly fitted or top-dose-only effect; inactive means no such curve, though single readings can be large or run the other way.

Oc1c(Cl)cc(Cl)cc1/C=N/Nc1ncc(Br)cn1	none
CCOC(=O)N1CCN(C(=O)c2cccc(NS(=O)(=O)c3ccc(F)c(F)c3)c2)CC1	none
COc1ccc(N2CCN(C(=O)CCCNC(=O)Cn3cnc4sc(C)c(C)c4c3=O)CC2)cc1	G9a inh 50µM (no result: L3MBTL1 block)
O=C(Nc1ccccc1C(F)(F)F)c1ncn[nH]1	JMJD2A Tudor inh 7.9µM, BAZ2B inh 14µM (no result: L3MBTL1 block, G9a inh)
COc1ccc(OC)c(NC(=O)Nc2nnc(N3CCC(C)CC3)s2)c1	JMJD2A Tudor inh inconclusive, G9a inh 50µM, BAZ2B inh inconclusive
COc1ccc(-c2nnc(SCC(=O)Oc3cc(C)ccc3C)o2)cc1	none (no result: L3MBTL1 block, PI5P4Ka inh)
CCC(=O)N1CCc2cc(Br)cc(S(=O)(=O)CCC(=O)NCCc3ccccc3Cl)c21	none (no result: L3MBTL1 block, PI5P4Ka inh)
O=C(N/N=C/c1ccc([N+](=O)[O-])o1)c1sc2ccccc2c1Cl	PI5P4Ka inh -62, JMJD2A Tudor inh inconclusive, BAZ2B inh inconclusive (no result: L3MBTL1 block)
COc1ccc(OCC(O)CNCCOc2ccccc2OC)c(C(C)(C)C)c1 (configuration not stated)	JMJD2A Tudor inh 22µM, G9a inh inconclusive, BAZ2B inh 50µM (no result: L3MBTL1 block)
Nc1cccc(S(=O)(=O)c2cccc(N)c2)c1	none
CCCNC(=O)C1(C)CCN(Cc2ccc(OCc3ccccc3)cc2)C1 (configuration not stated)	none (no result: L3MBTL1 block, JMJD2A Tudor inh, G9a inh, BAZ2B inh, HP1b chromo inh)
COc1cc(/C=C2/SC(=S)N(CCC(=O)Nc3ccc(C(=O)O)cc3)C2=O)cc(OC)c1OC	JMJD2A Tudor inh inconclusive, BAZ2B inh inconclusive (no result: L3MBTL1 block, G9a inh)
COc1cc(/C=C2\SC(c3ccc(C)cc3)=NC2=O)ccc1O	JMJD2A Tudor inh 28µM, G9a inh 11µM, BAZ2B inh 22µM, HP1b chromo inh inconclusive (no result: PI5P4Ka inh)
CCOc1ccc(-n2c(-c3ccc(Br)cc3)cc3c2CC(C)(C)CC3=O)cc1	JMJD2A Tudor inh 13µM, G9a inh inconclusive, BAZ2B inh 10µM, HP1b chromo inh inconclusive (no result: L3MBTL1 block, PI5P4Ka inh)
CN(C)N(C(=O)c1cc(-c2cccs2)nn1-c1ccccc1)C1CCS(=O)(=O)C1 (configuration not stated)	G9a inh 18µM
CCOc1ccccc1NC(=O)CSc1ccc2nc(-c3ccccc3)cn2n1	G9a inh inconclusive (no result: L3MBTL1 block, PI5P4Ka inh)
COc1cccc(-c2cc(CNC(=O)[C@H]3O[C@@H](n4ccc(=O)[nH]c4=O)[C@H](O)[C@@H]3O)no2)c1	none (no result: L3MBTL1 block, JMJD2A Tudor inh, G9a inh, BAZ2B inh, HP1b chromo inh)
Cc1nc(C(=O)O)cc2c1[nH]c1ccccc12	JMJD2A Tudor inh 79µM, BAZ2B inh 50µM
CCOC(=O)C1CCCN(c2c(C(=O)c3ccccc3)cnc3ccc(F)cc23)C1 (configuration not stated)	G9a inh inconclusive (no result: L3MBTL1 block, PI5P4Ka inh)
Oc1ccccc1C=NNC(=S)Nc1ccc(F)cc1	PI5P4Ka inh inconclusive, JMJD2A Tudor inh 56µM (no result: L3MBTL1 block, G9a inh, BAZ2B inh)
CCN1CCN(C(=O)CSc2nc(N)cc(N)n2)CC1	G9a inh 44.7µM
Cc1ccc(Cl)cc1NC(=O)c1cc2c(=O)n3cccc(C)c3nc2n1C	none (no result: L3MBTL1 block, PI5P4Ka inh)
O=C(NNC(=O)c1ccc(F)cc1)C(=O)N1CCCCC1	JMJD2A Tudor inh 25µM, G9a inh inconclusive
CCOc1ccc(C2C(C(=O)c3ccc(C)o3)=C(O)C(=O)N2Cc2cccnc2)cc1 (configuration not stated)	JMJD2A Tudor inh 89µM, G9a inh 40µM (no result: L3MBTL1 block, HP1b chromo inh)
CCN(CC)c1ccc(/C=N/N=C(N)N)c(O)c1	JMJD2A Tudor inh inconclusive
NC(=O)CC(NC(=O)c1cccc(Br)c1)c1ccc(N2CCN(c3ccccn3)CC2)c([N+](=O)[O-])c1 (configuration not stated)	JMJD2A Tudor inh inconclusive, G9a inh 50µM, BAZ2B inh inconclusive
COc1cc(CN2CCNC(=O)C2CC(=O)NCCC2=CCCCC2)cc(OC)c1 (configuration not stated)	G9a inh 50.1µM
CC(=NNC(=S)N1CC2CCC(CC2)C1)c1ccncn1	JMJD2A Tudor inh 14µM, HP1b chromo inh inconclusive (no result: L3MBTL1 block, G9a inh, BAZ2B inh)
COc1ccccc1NCc1cccn1-c1nnc(N2CCOCC2)s1	none (no result: L3MBTL1 block, PI5P4Ka inh)

Source: PubChem BioAssay (National Center for Advancing Translational Sciences (NCATS))
